Measured values reported in PubChem BioAssay (Tox21).
Active and inactive are the calls of the source. Unless noted, the call rests on the fitted dose curve; in most records, active means well fitted curve in the direction sought with a large enough effect in the repeat runs; inconclusive means weak or mixed curves; inactive means flat fitted curve, though single readings scatter.

Columns and labels:
[1] = qHTS assay to test for compound auto fluorescence at 535 nm (green) in HEK293 cells (AID 720680)
[2] = qHTS assay to test for compound auto fluorescence at 460 nm (blue) in HEK293 cell free culture (AID 720681)
Procedure, shortened: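 Compounds were added to cell-free DMEM with 10% FBS and fluorescence read directly. The blue channel used 405 nm excitation and 460 nm emission, with triamterene as the reference fluorophore.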

[3] = qHTS assay to test for compound auto fluorescence at 535 nm (green) in HEK293 cell free culture (AID 720682)
Procedure, shortened: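 Fluorescein serves as the green reference fluorophore; each compound's intrinsic emission at 535 nm (excitation 485 nm) is reported as an equivalent amount of that dye, measured in serum-containing DMEM without cells.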

[4] = qHTS assay to test for compound auto fluorescence at 590 nm (red) in HEK293 cell free culture (AID 720683)
Procedure, shortened: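 Cell-free wells of DMEM with 10% FBS received compound, and intrinsic fluorescence was read at excitation/emission 540/590 nm. Values expressed as equivalence to Rose Bengal sodium.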

[5] = qHTS assay to test for compound auto fluorescence at 460 nm (blue) in HepG2 cell free culture (AID 720685)
Procedure, shortened: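 Cell-free plates of MEM plus 10% FBS received 23 nL compound or DMSO vehicle; blue-channel (405/460 nm) intensity scored against triamterene as reference fluorophore.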

[6] = qHTS assay to test for compound auto fluorescence at 535 nm (green) in HepG2 cell free culture (AID 720686)
[7] = qHTS assay to test for compound auto fluorescence at 460 nm (blue) in HepG2 cells (AID 720687)
Procedure, shortened: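 HepG2 cells in MEM with 10% FBS, attached overnight at 37 C, were exposed to compound or DMSO for 1 hr at 37 C, 5% CO2. Blue fluorescence was read at 405/460 nm, with triamterene as reference fluorophore.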

[8] = qHTS assay to test for compound auto fluorescence at 590 nm (red) in HepG2 cell free culture (AID 720684)
Procedure, shortened: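 Auto fluorescence equivalency versus Rose Bengal sodium, red channel Ex/Em 540/590 nm; compounds in cell-free MEM/10% FBS; DMSO vehicle control.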

[9] = target: Glucocorticoid receptor (Homo sapiens) (UniProt P04150); assay: qHTS assay to identify small molecule agonists of the glucocorticoid receptor (GR) signaling pathway (AID 720691; active means well fitted activation curve with a large enough effect in the signal ratio in the repeat runs, not every such curve was filed as active; inconclusive means weak or mixed curves, or effect the other way; inactive means no such curve, though single readings can be large or run the other way; the % refers to the signal ratio; further: potency means the concentration at half of the fitted maximal effect); conditions: GR-bla HeLa, beta-lactamase reporter ratio, 18 h; activation: at 62.4 µM (top of the series)
Procedure, shortened: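 Steps: seed GR-bla HeLa cells, incubate 4 h at 37 C/5% CO2; pin-transfer DMSO-dissolved compounds; incubate 18 h at 37 C; add LiveBLAzer B/G FRET substrate; after 2 h at room temperature, measure fluorescence.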

[10] = target: Glucocorticoid receptor (Homo sapiens) (UniProt P04150); assay: qHTS assay to identify small molecule antagonists of the glucocorticoid receptor (GR) signaling pathway (AID 720692; active means well fitted inhibition curve with a large enough effect in the signal ratio in the repeat runs, not every such curve was filed as active; inconclusive means weak or mixed curves, or effect the other way; inactive means no such curve, though single readings can be large or run the other way; the % refers to the signal ratio; further: potency means the concentration at half of the fitted maximal effect)
Procedure, shortened: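 Antagonism was scored as loss of dexamethasone-driven (5 nM final) reporter signal in HeLa cells bearing a glucocorticoid response element–beta-lactamase construct, after 18 h compound exposure at 37 C and 2 h FRET substrate loading.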
On the % scale 0 is the no-effect control and ±100 the full control effect.

Glucocorticoid receptor (Homo sapiens), sequence (P04150 whole entry, looked up): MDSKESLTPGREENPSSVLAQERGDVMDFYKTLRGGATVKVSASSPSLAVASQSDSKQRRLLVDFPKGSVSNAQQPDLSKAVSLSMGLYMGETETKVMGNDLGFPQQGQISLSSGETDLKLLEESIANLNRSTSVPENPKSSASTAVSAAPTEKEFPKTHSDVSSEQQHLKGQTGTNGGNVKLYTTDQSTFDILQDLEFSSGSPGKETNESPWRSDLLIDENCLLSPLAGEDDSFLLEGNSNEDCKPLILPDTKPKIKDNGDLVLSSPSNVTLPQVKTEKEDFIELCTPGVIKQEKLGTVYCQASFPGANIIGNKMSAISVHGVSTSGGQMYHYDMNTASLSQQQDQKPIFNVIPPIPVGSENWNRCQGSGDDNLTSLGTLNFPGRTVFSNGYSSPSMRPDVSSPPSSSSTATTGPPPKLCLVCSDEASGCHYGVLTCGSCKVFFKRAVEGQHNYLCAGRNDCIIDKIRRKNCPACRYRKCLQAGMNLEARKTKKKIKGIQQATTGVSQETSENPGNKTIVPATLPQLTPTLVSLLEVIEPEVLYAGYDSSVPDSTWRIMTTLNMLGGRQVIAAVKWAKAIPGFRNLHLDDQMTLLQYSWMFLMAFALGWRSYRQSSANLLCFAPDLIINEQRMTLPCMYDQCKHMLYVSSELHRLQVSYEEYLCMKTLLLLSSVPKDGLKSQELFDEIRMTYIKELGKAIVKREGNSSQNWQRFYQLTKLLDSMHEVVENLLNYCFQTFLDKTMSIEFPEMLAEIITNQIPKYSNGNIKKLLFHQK

CCOC(=O)COc1ccc(C)cc1
inactive: Potency [1] | Potency [2] | Potency [3] | Potency [4] | Potency [5] | Potency [6] | Potency [7]

CCN(CC)CCNc1ccc(CO)c2sc3ccccc3c(=O)c12
inactive: Potency [1] | Potency [2] | Potency [3] | Potency [4] | Potency [8] | Potency [5] | Potency [7]
active: Potency [9] 19 µM

CCc1ccc(O)c(C(C)(C)C)c1
inactive: Potency [1] | Potency [2] | Potency [3] | Potency [4] | Potency [8] | Potency [5] | Potency [7] | Potency [10]

C=C(C)C(=O)OCCC[Si](Cl)(Cl)Cl
inactive: Potency [1] | Potency [2] | Potency [3] | Potency [4] | Potency [8] | Potency [5] | Potency [7] | Potency [9]

Cc1c(-c2ccc(O)cc2)n(Cc2ccc(OCCN3CCCCCC3)cc2)c2ccc(O)cc12
inactive: Potency [1] | Potency [2] | Potency [3] | Potency [4] | Potency [8] | Potency [5] | Potency [7]

Oc1ccc(-c2ccccc2)c(Cl)c1
inactive: Potency [1] | Potency [2] | Potency [3] | Potency [4] | Potency [8] | Potency [5] | Potency [7] | Potency [9] | Potency [10]

SCCCCCCCCS
inactive: Potency [1] | Potency [2] | Potency [3] | Potency [4] | Potency [8] | Potency [5] | Potency [7]

CCCCCCCCCC(=O)N(C)C
inactive: Potency [1] | Potency [2] | Potency [3] | Potency [4] | Potency [8] | Potency [5] | Potency [7] | Potency [9] | Potency [10]

O=C(Oc1ccccc1)c1cccc(C(=O)Oc2ccccc2)c1
inactive: Potency [1] | Potency [2] | Potency [3] | Potency [4] | Potency [8] | Potency [5] | Potency [7] | Potency [9]

CCCCCCCCCCOCC(O)CN (centres undefined)
inactive: Potency [1] | Potency [2] | Potency [3] | Potency [4] | Potency [8] | Potency [5] | Potency [6] | Potency [7]
active: Potency [10] 26.8 µM

CCNc1nc(NC(C)CC)nc(OC)n1 (centres undefined)
inactive: Potency [1] | Potency [2] | Potency [3] | Potency [4] | Potency [8] | Potency [5] | Potency [7] | Potency [9] | Potency [10]

CCc1cccc(C)c1
inactive: Potency [1] | Potency [2] | Potency [3] | Potency [4] | Potency [8] | Potency [5] | Potency [7] | Potency [9] | Potency [10]

C=C[C@](C)(O)CC[C@@H]1[C@@]2(C)CCCC(C)(C)[C@@H]2CC[C@@]1(C)O
inactive: Potency [1] | Potency [2] | Potency [3] | Potency [4] | Potency [5] | Potency [6] | Potency [7]

COc1cc(C(=O)NS(=O)(=O)c2ccccc2C)ccc1Cc1cn(C)c2ccc(NC(=O)OC3CCCC3)cc12
inactive: Potency [1] | Potency [2] | Potency [3] | Potency [4] | Potency [8] | Potency [5] | Potency [7] | Potency [9]
active: Potency [10] 12 µM

CN1[C@@H]2CC[C@@H]1CC(OC(=O)C(CO)c1ccccc1)C2 (some centres undefined)
inactive: Potency [1] | Potency [2] | Potency [3] | Potency [4] | Potency [8] | Potency [5] | Potency [7] | Potency [9] | Potency [10]

Cc1nc(Nc2ncc(C(=O)Nc3c(C)cccc3Cl)s2)cc(N2CCN(CCO)CC2)n1
inactive: Potency [1] | Potency [2] | Potency [3] | Potency [4] | Potency [8] | Potency [5] | Potency [7]

c1ccc(Sc2ccccc2)cc1
inactive: Potency [1] | Potency [2] | Potency [3] | Potency [4] | Potency [8] | Potency [5] | Potency [7]

COc1ccccc1OCCNCC(O)COc1cccc2[nH]c3ccccc3c12 (centres undefined)
inactive: Potency [1] | Potency [2] | Potency [3] | Potency [4] | Potency [8] | Potency [5] | Potency [7] | Potency [9]

CC1=C(/C=C/C(C)=C/C=C/C(C)=C/C(=O)Nc2ccc(O)cc2)C(C)(C)CCC1
inactive: Potency [1] | Potency [2] | Potency [3] | Potency [4] | Potency [8] | Potency [5] | Potency [7]

CC(=O)Nc1ccc(O)cc1
inactive: Potency [1] | Potency [2] | Potency [3] | Potency [4] | Potency [8] | Potency [5] | Potency [7]

CN(C)c1ccc(N=Nc2ccccc2C(=O)O)cc1
inactive: Potency [1] | Potency [2] | Potency [3] | Potency [4] | Potency [8] | Potency [5] | Potency [7] | Potency [9]

CN(Cc1cc(Br)cc(Br)c1N)C1CCCCC1
inactive: Potency [1] | Potency [2] | Potency [3] | Potency [4] | Potency [8] | Potency [5] | Potency [7] | Potency [9] | Potency [10]

O=C(Nc1ccc(Cl)c(Cl)c1)c1cc(Cl)cc(Cl)c1O
active: activation [9] 11.6% [inconclusive]
inactive: Potency [1] | Potency [2] | Potency [3] | Potency [4] | Potency [8] | Potency [7]

CC1=C(/C=C/C(C)=C/C=C/C(C)=C\C=O)C(C)(C)CCC1
inactive: Potency [1] | Potency [2] | Potency [3] | Potency [4] | Potency [8] | Potency [5] | Potency [7]

N#CSCSc1nc2ccccc2s1
active: Potency [10] 24.5 µM
inactive: Potency [1] | Potency [2] | Potency [3] | Potency [4] | Potency [8] | Potency [5] | Potency [6] | Potency [7]

CCCCCCCCCCCC(=O)N(CC)CC
inactive: Potency [1] | Potency [2] | Potency [3] | Potency [4] | Potency [8] | Potency [5] | Potency [7]

[O]=[Zr]
inactive: Potency [1] | Potency [2] | Potency [3] | Potency [4] | Potency [5] | Potency [6] | Potency [7]

CC(CN(C)C)CN1c2ccccc2CCc2ccccc21 (centres undefined)
inactive: fluorescence, % of fluorescein [1] 0.0583% [at 18.6 µM] | fluorescence, % of fluorescent control [2] 0.133% [at 18.6 µM] | activity change [3] -0.0046% [at 18.6 µM, hits give high values] | fluorescence, % of fluorescent control [4] 0.264% [at 18.6 µM] | fluorescence, % of fluorescent control [5] 0.118% [at 18.6 µM] | fluorescence, % of fluorescein control [6] -0.0071% [at 18.6 µM] | fluorescence, % of fluorescent control [7] -0.0977% [at 18.6 µM]

O=C1NCN(c2ccccc2)C12CCN(CCCC(c1ccc(F)cc1)c1ccc(F)cc1)CC2
inactive: Potency [1] | Potency [2] | Potency [3] | Potency [4] | Potency [5] | Potency [6] | Potency [7]

NCCCC(O)(P(=O)(O)O)P(=O)(O)O
inactive: Potency [1] | Potency [2] | Potency [3] | Potency [4] | Potency [5] | Potency [6] | Potency [7] | Potency [9] | Potency [10]

CCCCOc1ccc(C(=O)CCN2CCCCC2)cc1
inactive: fluorescence, % of fluorescein [1] 0.0036% [at 18.6 µM] | fluorescence, % of fluorescent control [2] 0.0618% [at 18.6 µM] | activity change [3] -0.0432% [at 18.6 µM, hits give high values] | fluorescence, % of fluorescent control [4] -0.0248% [at 18.6 µM] | fluorescence, % of fluorescent control [5] 0.0259% [at 18.6 µM] | fluorescence, % of fluorescein control [6] 0.0663% [at 18.6 µM] | fluorescence, % of fluorescent control [7] -0.165% [at 18.6 µM] | Potency [9]
